Reference: PubChem BioAssay (NCI)
Where “and” joins values, the source holds several entries; their conditions need not be identical. Equal entries are not always repeated. About 83,000 compounds went through this panel and 20% of them were active in at least one assay; those are over-represented in the sample as a whole.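 Percent growth is the endpoint: 0 to 100 indicates growth inhibition (40 means 60% inhibition), 0 means no net growth, and negative values indicate cell death.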 Unmarked numbers belong to inactive results. Calls of active or inactive are those of the source. The calls were made as follows: active = growth percent below 10; inactive = the rest.

tested on: MDA-MB-468 breast; test: NCI-60 one-dose screen, 48 h (100 = growth as untreated, 0 = no growth, -100 = all killed); conditions: 10 µM unless noted

Compound | growth
C=C1C(=O)O[C@H]2[C@H]1CC/C(Cn1cc(-c3cc(C)c(C)cc3C)nn1)=C\CC[C@@]1(C)O[C@@H]21 | -75.6% (active)
CCN(CC)c1ccc(/C=N/NC(=O)c2ccccc2Nc2ccnc(C(F)(F)F)c2)c(O)c1 | 24.7%
COC(=O)[C@]12CC[C@@H](C)[C@H](C)[C@@H]1C1=CC[C@@H]3[C@@]4(C)C=C(O)C(=O)C(C)=C4CC[C@@]3(C)[C@]1(C)CC2 | 10.6%
CN1Cc2c(cc(CN3CCCCC3)n2C)C(c2ccc(Br)cc2)C1 (stereo not given) | 56.2%
O=[N+]([O-])c1ccc(C(Br)c2ccc([N+](=O)[O-])cc2)cc1 | 112%
CCCCCCCC(=O)SCC/C=C/[C@@H]1CC(=O)NCc2cccc(n2)CN(Cc2ccc3ccccc3c2)CC(=O)N[C@@H](C(C)C)C(=O)O1 | 7.6% (active)
COc1ccc(C/C(C)=C(\c2ccc(Cl)cc2)c2ccc(OCCN3CCCC3)cc2)cc1 | 70%
Oc1ccc(N=Nc2ccc(Br)cc2)c(O)c1 | 15.4%
CCCCn1c(-c2ccc(O)cc2)cn2c3c(=O)[nH]c(=O)n(C)c3nc12 | 43.4%
S=c1cc(S)c2cc(Br)ccc2[nH]1 | 104%
S=c1[nH]cccc1-c1nnc2n1Nc1nc3ccc(Cl)cc3cc1CS2 | 109%
CC1(C)[C@@H](O)CC[C@]2(C)[C@H]3CC[C@@H]4[C@H]5[C@H](C(=O)/C=C\c6ccc([N+](=O)[O-])cc6)CC[C@]5(O)CC[C@@]4(C)[C@]3(C)CC[C@@H]12 | 36.2%
Nc1c(C(=O)Nc2ccccc2)sc2nc3c(cc12)CCC3 | 49.7%
COC(=O)c1ccc(NC(N)=NCC(C)(C)COc2ccc(C(F)(F)F)cc2)nc1 | 17.1%
O=C1Nc2ccc(Br)cc2C12Oc1ccccc1C1CC(c3ccc(F)cc3)=NN12 (stereo not given) | 82.1%
CCN1C(=O)N(CC)C2C1NN=c1s/c(=C\c3ccc(F)cc3)c(=O)n12 (stereo not given) | 11.9%
O=c1[nH]c2ccccc2cc1CSc1ccccc1Nc1nccc(-c2ccc(C(F)(F)F)cc2)n1 | 47.6%
COc1ccc(-c2nsc3c2NC(=O)CC3c2cccc(F)c2)cc1 (stereo not given) | 19.7%
OC(c1ccccc1)c1nnc(SCc2ccccc2)n1Cc1ccccc1 (stereo not given) | 88.5%
N#CC1C(C#N)C2c3ccccc3C=CN2C1C(=O)c1ccc(Br)cc1 (stereo not given) | 99.6%

Compound | growth
Cc1cccc(NC(=O)Cn2cc(CN3CCN(c4ccnc5cc(Cl)ccc45)CC3)nn2)c1 | 90.2%
CCCCN(CCCC)CCC(O)c1cc2ccc(C(F)(F)F)cc2c2cc(C(F)(F)F)ccc12 (stereo not given) | 39.6%
CCC1CN2C(=N1)c1ccccc1-c1cc(Cl)ccc12 (stereo not given) | -7.75% (active)
COc1ccc(-c2cc(-c3cn(-c4cccc(Cl)c4)nc3-c3ccc(OC)cc3)[nH]c(=S)n2)cc1 | 39%
O=c1[nH]c(-c2cn(-c3ccc(Cl)cc3)nn2)nc2ccccc12 | 77.1%
N=C(N)c1ccc(-c2ccc(-c3ccc(Cl)cn3)s2)cc1 | -28.2% (active)
C[C@]12CCC(=O)C=C1CCC1C2[C@@H](O)C[C@@]2(C)C1CC[C@]2(O)C(=O)COC(=O)CCC(=O)O (stereo not given in full) | 109%
CCC(C(=O)[C@@H](C)[C@@H](O)[C@H](C)[C@@H]1O[C@@H]([C@@H](CC)C(=O)ONC(=O)c2ccccc2)CC[C@@H]1C)[C@H]1O[C@]2(C=CC(=O)[C@]3(CC[C@@](C)([C@H]4CC[C@](O)(CC)[C@H](C)O4)O3)O2)[C@H](C)C[C@@H]1C (stereo not given in full) | -33.2% (active)
Cc1cc(=O)n2nnc3cc(C(F)(F)F)ccc3n12 | 122%
COc1cc(NC(C)CCCN)c2ncccc2c1Sc1ccc(Cl)cc1 (stereo not given) | -2.79% (active)
COc1ccc2nc(NC(=O)Nc3c(F)cccc3F)sc2c1 | 96.1%
CC(=O)Nc1cc(S(=O)(=O)O)cc2cc(S(=O)(=O)O)c(N=Nc3ccccc3)c(O)c12 | 93.5% and 101%
O=C(NC(CSSCC(NC(=O)c1ccccc1)C(=O)O)C(=O)O)c1ccccc1 (stereo not given) | 111%
CC(=O)n1nc(C(=O)OC(C)(C)C)c2cc(F)c(F)cc21 | 97.4%
CC/C(=C(/c1ccc(Cl)cc1)c1ccc(OCCN)cc1)c1ccccc1 | 88.8%
COc1cc(Cn2cc3c(c2)-c2oncc2CC3)cc(OC)c1OC | -17.1% (active)
CC(C)CC1NC(=O)C(CC(C)C)N(CO)C1=O (stereo not given) | 99.3%
Oc1ccc(CSc2nnc(-c3ccc(Br)cc3)o2)c2cccnc12 | 35.4%
C[C@]12CC[C@@H]3c4cc(OC(F)F)c(OS(N)(=O)=O)cc4CC[C@H]3[C@@H]1CC[C@@H]2OS(N)(=O)=O | 11.9%
COC(=O)C1(C)CCC[C@]2(C)[C@H]3C[C@H]4C(C(C)C)=C[C@]3(CC[C@@H]12)[C@H]1[C@@H]4[C@@H](OCC#CCN2CCOCC2)CC[C@@H]1OCC#CCN1CCOCC1 (stereo not given in full) | 80%
